In test [1] the target is Cytochrome P450 1A2 (Homo sapiens) (UniProt P05177). Description: p450-cyp1a2 (AID 410; calls by dose curve; also: potency is read from the fitted curve at half-maximal effect;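 as to activity change, negative = inhibition: -100% = full effect of reference inhibitor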). Summed up: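 20nM CYP1A2, 100uM Luciferin-ME (=Km), 100mM KPO4; cpd 10 min RT; +NADPH regen, 60 min RT; stop/detect 20 min; luminescence. Normalized to furafylline 57 uM = full inhibition.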
Test [2] addresses Glucocorticoid receptor (Homo sapiens) (UniProt P04150). Kind of test: GR-GFP Redistribution (AID 450;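 active = compounds whose dose series gives a full or clear partial fitted curve of increased nuclear translocation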; also: potency is read from the fitted curve at half-maximal effect). The following applies: U2OS GR-GFP nuclear translocation, laser cytometry, 2 h.
Test [3] shares this target. Description: GR-EFC Redistribution (AID 451; calls by dose curve; also: potency is read from the fitted curve at half-maximal effect). To be noted: CHO-K1 GR-EFC translocation, beta-gal luminescence, 2 h. Summed up:
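CHO-K1 cells stably expressing nuclear-localized β-gal enzyme acceptor and GR fused C-terminally to the enzyme donor fragment; ligand-driven nuclear translocation restores β-gal by complementation. Compounds titrated up to 46 uM final, 2 h at 37 °C; luminescence read.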

Test [4] has as its target Mitogen-activated protein kinase 10 (Mus musculus) (UniProt Q61831). Description: JNK3 AlphaScreen Assay (AID 530; active = well fitted curve in either direction with a large enough effect, not every such curve was filed as active;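 also: kinase came from lysate of stimulated human HepG2 cells; signal reports phosphorylation of biotinylated GST-cJun 1-79 at Ser73 with 10 µM ATP; % is scaled to controls: 0 for no effect and ±100 for the full control effect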). Put shortly:
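Biotinylated GST-cJun(1-79) served as substrate for JNK3 in HepG2 lysates stimulated with IL-1beta and TNF-alpha. ATP was 10 uM final, pH 7.6. Ser73 phosphorylation was quantified by AlphaScreen (680 nm excitation).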
(Bead proximity is the source of the signal in Alpha formats.)

Test [5] addresses Cytochrome P450 2C9 (Homo sapiens) (UniProt P11712). Description: qHTS Assay for Inhibitors and Substrates of Cytochrome P450 2C9 (AID 883). Also: potency is read from the fitted curve at half-maximal effect; nearly all actives have a fitted effect of over 60% in size. Put shortly: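 A luminogenic readout tracked human CYP2C9 (10nM) converting deoxyluciferin (100uM, at KM) in 25mM KPO4 during 60 min at 37C with regenerated NADPH. Values normalized to 57uM sulphaphenazole as complete inhibition.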
A general note: In qHTS, concentration-response curves come from the screen itself.

The target of test [6] is Cytochrome P450 3A4 (Homo sapiens) (UniProt P08684). Kind of test: qHTS Assay for Inhibitors and Substrates of Cytochrome P450 3A4 (AID 884). Also: potency is read from the fitted curve at half-maximal effect; nearly all actives have a fitted effect of over 50% in size. Summed up: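 Luminescent readout of luciferin produced by CYP3A4 (20 nM) dealkylation of Luciferin-PPXE, 25 uM (its KM). NADPH-driven reaction ran 60 min at RT after 10 min compound preincubation; data scaled to 57 uM ketoconazole as 100% inhibition.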

For test [7] the target is unchanged. Kind of test: qHTS Assay for Activators of Cytochrome P450 3A4 (AID 885). Also: nearly all actives have a fitted effect of over 65% in size. Put shortly: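 Activators are scored by enhanced luminescence from CYP3A4 conversion of luciferin-PPXE (25uM, equal to KM) to luciferin, after 60 min at RT with an NADPH-regenerating system.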
In test [8] the target is Dual specificity protein kinase CLK4 (Homo sapiens) (UniProt Q9HAZ1). Description: qHTS Assay for Inhibitors of CDC-like Kinase 4 (Kinase-Glo Assay) (AID 1770). Also: nearly all actives have a fitted effect of over 65% in size. Also: potency is read from the fitted curve at half-maximal effect. Put shortly:
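25 nM Clk4 with 100 uM RS repeat peptide and 1 uM ATP (final) in Tris pH7.5, 10 mM MgCl2, 4.5 h at room temperature. Remaining ATP measured by Kinase-Glo luciferase luminescence.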

The target is the same in test [9]. Description: qHTS Assay for Inhibitors of CDC-like Kinase 4 (ADP-Glo Assay) (AID 1771). Also: nearly all actives have a fitted effect of over 70% in size. Also: potency is read from the fitted curve at half-maximal effect. Put shortly: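 25 nM Clk4, 100 uM RS peptide, 1 uM ATP (final); 2 mM MgCl2, 0.5 mM EGTA, 2.5 mM DTT, 0.01% Triton X-100; 1 hr RT. ADP-Glo readout: ATP depletion 45 min, conversion/luciferase 30 min, luminescence.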
Test [10] has the same target. Kind of test: qHTS Assay for Inhibitors of CDC-like Kinase 4 (ADP-FP Assay) (AID 1795).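 Also: recombinant human CLK4 phosphorylating RS repeat peptide at 1 µM ATP; % is scaled to controls: 0 for no effect and ±100 for the full control effect; nearly all actives have a fitted effect of over 60% in size.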 Put shortly:
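Recombinant Clk4 (6.25 nM) phosphorylated 100 uM RS repeat peptide with 1 uM ATP in 25 mM Tris pH 7.5, 10 mM MgCl2, 0.5 mM EGTA, 2.5 mM DTT, 0.01% Triton X-100 for 1 h. ADP was detected by Transcreener ADP2 competitive fluorescence polarization after 30 min at room temperature.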

Test [11] deals with Ubiquitin carboxyl-terminal hydrolase 1 (Homo sapiens) (UniProt O94782). Description: Inhibitors of USP1/UAF1: Pilot qHTS (AID 504865).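 Also: rhodamine fluorescence freed from ubiquitin-rhodamine substrate followed over time; top concentration of the series differs between compounds; % is scaled to controls: 0 for no effect and ±100 for the full control effect; nearly all actives have a fitted effect of over 35% in size.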 Put shortly: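 USP1/UAF1 complex at 1 nM preincubated 15 min at room temperature with compound, then Ub-Rho substrate added at 150 nM final. Fluorescence (480/540 nm) read kinetically in 50 mM HEPES pH 7.8, 0.5 mM EDTA, 1 mM TCEP, 0.1 mg/ml BSA, 0.01% Tween-20.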

The nature of test [12]: Primary qHTS for small molecule stabilizers of the endoplasmic reticulum resident proteome: Secreted ER Calcium Modulated Protein (SERCaMP) assay (AID 1508630). Also: % is scaled to controls: 0 for no effect and ±100 for the full control effect. Put shortly: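 The SH-SY5Y reporter protocol was run at 3 concentrations up to 38.3 uM (primary) or 11 concentrations (follow-up): 16 h compound, 100 nM thapsigargin for 4 h, then extracellular luciferase luminescence.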

Test [13] in a line: AP1 Signaling Pathway (AID 357; active = well fitted curve in either direction with a large enough effect, not every such curve was filed as active; also: % is scaled to controls: 0 for no effect and ±100 for the full control effect). The following applies: ME-180 AP-1-bla reporter, EGF-induced, beta-lactamase ratio, 5 h; at 7.69 µM (top of the series) unless noted. Put shortly: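 AP-1-bla ME-180 cells with beta-lactamase reporter under AP-1 response element, stimulated with EC50 EGF; compounds titrated, 5 hours at 37 degrees Celsius. CCF4 read at 460/530 nm ratio; positive and negative modulators judged by AC50.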

The nature of test [14]: NFAT Signaling Pathway (AID 444; active = well fitted curve in either direction with a large enough effect, not every such curve was filed as active;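 also: carbachol stimulus at about its EC50 of 1 µM final; % is scaled to controls: 0 for no effect and ±100 for the full control effect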). To be noted: Jurkat NFAT-bla M1, carbachol, beta-lactamase ratio, 5 h; at 7.69 µM (top of the series) unless noted. Summed up:
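Jurkat cells carrying an NFAT-driven β-lactamase reporter and co-transfected muscarinic M1 receptor were treated with compound plus carbachol (1 uM final, an EC50 level) for 5 h at 37 °C. CCF4 loading followed for 1 h at RT; 460/530 nm ratio gave %activity.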

Test [15] in a line: Stat Signaling Pathway (AID 446; active = well fitted curve in either direction with a large enough effect, not every such curve was filed as active). To be noted: ME-180 (cervical carcinoma) SIE beta-lactamase reporter, IL-6 stimulated, 5 h; at 7.69 µM (top of the series) unless noted. Put shortly: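 Emission at 460 and 530 nm (excitation 405 nm) reports SIE-controlled beta-lactamase in ME-180 cells. Cells received compound with 40 pM IL-6 for 5 hrs at 37 C; data scaled between 300 pM IL-6 and 125 nM JAK-inhibitor controls.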

For test [16], the target named is 3',5'-cyclic-AMP phosphodiesterase 4B (Homo sapiens) (UniProt Q07343). Description: qHTS Assay for Inhibitors of PDE-IV (AID 607; active = well fitted activation curve with a large enough effect in the main read-out, with a control signal flat, not every such curve was filed as active; also: % of control where 0% means no effect). Summed up: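 The readout is membrane depolarisation from a cAMP-sensing CNG channel, detected with a potential dye at ex 535/em 590. Cells were HEK293-derived (endogenous PDE-IV) at 1000 cells/well, titrated up to 22.9 uM final.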
Test [17] has as its target Cytochrome P450 2C19 (Homo sapiens) (UniProt P33261). Kind of test: qHTS Assay for Inhibitors and Substrates of Cytochrome P450 2C19 (AID 899). Also: potency is read from the fitted curve at half-maximal effect; nearly all actives have a fitted effect of over 60% in size. Put shortly:
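NADPH-dependent conversion of Luciferin-H EGE (10uM, at KM) by 5nM enzyme in 50mM KPO4, 60 min at 37C following 10 min compound preincubation. Stopped with luciferin detection buffer; luminescence read after 20 min.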

Test [18] addresses Cytochrome P450 2D6 (Homo sapiens) (UniProt P10635). Description: qHTS Assay for Inhibitors and Substrates of Cytochrome P450 2D6 (AID 891). Also: potency is read from the fitted curve at half-maximal effect; nearly all actives have a fitted effect of over 60% in size. Summed up:
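Luminescent read-out of luciferin formed by 5 nM human CYP2D6 demethylating 30 uM Luciferin-ME EGE (Km level) over 60 min at room temperature after NADPH regeneration addition. Data normalized to full inhibition by 1.43 uM quinidine.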

The target in test [19] is Lysosomal acid glucosylceramidase (Homo sapiens) (UniProt P04062). Description: Glucocerebrosidase-p2 (AID 348; in the data active = potency below about 10 µM; also: potency is read from the fitted curve at half-maximal effect). To be noted: purified GBA, blue fluorogenic substrate, 40 min. Summed up:
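Normal human glucocerebrosidase (0.2 nM) with blue fluorogenic substrate (80 uM final) in citrate/phosphate pH 5.9 with 10mM sodium taurocholate, 0.01% tween-20; 40 min RT, NaOH/glycine stop; fluorescence Ex 365/Em 440; AC50 from a titration from 0.6 nM upwards.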

Each structure is given as a SMILES string. Values without a mark were called inactive. Records with an inconclusive call do not appear. The source made the active and inactive calls. Unless noted, calls follow the shape of the dose curve; as a rule, active = well fitted curve in the direction sought with a large enough effect; inconclusive = small, poorly fitted or top-dose-only effect, or another doubt; inactive = no such curve, though single readings can be large; an effect the other way counts as inactive or inconclusive.

Chain of Cytochrome P450 3A4 (Homo sapiens) (P08684 whole entry, looked up): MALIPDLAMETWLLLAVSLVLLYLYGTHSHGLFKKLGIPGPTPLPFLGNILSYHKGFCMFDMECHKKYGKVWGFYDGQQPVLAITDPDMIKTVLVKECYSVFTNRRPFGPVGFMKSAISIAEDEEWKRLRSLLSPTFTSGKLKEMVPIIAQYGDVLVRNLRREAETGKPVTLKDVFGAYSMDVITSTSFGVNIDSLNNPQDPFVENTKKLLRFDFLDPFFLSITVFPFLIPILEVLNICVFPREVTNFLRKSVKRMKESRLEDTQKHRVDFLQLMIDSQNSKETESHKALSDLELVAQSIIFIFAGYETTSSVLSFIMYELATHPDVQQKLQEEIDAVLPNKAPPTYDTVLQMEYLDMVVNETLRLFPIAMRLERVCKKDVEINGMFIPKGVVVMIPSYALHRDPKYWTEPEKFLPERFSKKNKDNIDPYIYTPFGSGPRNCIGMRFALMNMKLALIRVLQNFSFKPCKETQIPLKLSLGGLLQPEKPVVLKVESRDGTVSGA
Chain of Cytochrome P450 1A2 (Homo sapiens) (P05177 whole entry, looked up): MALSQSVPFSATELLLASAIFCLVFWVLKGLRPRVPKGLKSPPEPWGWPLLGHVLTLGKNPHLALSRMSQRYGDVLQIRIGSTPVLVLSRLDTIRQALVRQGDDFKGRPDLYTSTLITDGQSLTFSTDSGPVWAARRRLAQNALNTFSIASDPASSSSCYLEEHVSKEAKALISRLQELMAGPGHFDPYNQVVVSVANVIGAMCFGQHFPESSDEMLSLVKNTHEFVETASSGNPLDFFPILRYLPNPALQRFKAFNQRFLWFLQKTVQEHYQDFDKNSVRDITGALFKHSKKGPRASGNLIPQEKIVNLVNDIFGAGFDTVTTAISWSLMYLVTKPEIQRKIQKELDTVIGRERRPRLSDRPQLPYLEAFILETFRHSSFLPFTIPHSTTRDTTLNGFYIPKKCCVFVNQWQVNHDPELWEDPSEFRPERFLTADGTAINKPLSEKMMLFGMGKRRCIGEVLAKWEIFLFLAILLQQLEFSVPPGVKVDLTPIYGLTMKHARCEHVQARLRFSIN
Chain of Glucocorticoid receptor (Homo sapiens) (P04150 whole entry, looked up): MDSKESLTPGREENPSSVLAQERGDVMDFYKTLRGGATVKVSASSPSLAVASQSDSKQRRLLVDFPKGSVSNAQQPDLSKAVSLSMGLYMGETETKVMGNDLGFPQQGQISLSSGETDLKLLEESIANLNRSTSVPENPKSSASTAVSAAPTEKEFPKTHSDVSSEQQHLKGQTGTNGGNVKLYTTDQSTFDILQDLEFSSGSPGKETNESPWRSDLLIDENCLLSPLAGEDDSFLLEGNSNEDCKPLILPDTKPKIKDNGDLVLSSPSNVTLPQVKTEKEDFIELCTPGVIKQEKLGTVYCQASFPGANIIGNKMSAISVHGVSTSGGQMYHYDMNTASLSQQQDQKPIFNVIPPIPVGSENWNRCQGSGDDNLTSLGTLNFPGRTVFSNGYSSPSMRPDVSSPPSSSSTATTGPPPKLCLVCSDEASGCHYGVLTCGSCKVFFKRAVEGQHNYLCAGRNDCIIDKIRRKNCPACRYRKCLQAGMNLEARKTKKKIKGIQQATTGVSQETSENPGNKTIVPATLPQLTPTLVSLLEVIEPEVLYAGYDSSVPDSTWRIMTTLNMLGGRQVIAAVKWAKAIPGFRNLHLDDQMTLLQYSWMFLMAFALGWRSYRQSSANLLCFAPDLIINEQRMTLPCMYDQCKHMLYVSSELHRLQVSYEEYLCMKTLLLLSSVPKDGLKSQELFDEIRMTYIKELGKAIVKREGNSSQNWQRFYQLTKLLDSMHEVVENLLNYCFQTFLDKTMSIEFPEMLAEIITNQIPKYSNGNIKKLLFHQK
Chain of Ubiquitin carboxyl-terminal hydrolase 1 (Homo sapiens) (O94782 whole entry, looked up): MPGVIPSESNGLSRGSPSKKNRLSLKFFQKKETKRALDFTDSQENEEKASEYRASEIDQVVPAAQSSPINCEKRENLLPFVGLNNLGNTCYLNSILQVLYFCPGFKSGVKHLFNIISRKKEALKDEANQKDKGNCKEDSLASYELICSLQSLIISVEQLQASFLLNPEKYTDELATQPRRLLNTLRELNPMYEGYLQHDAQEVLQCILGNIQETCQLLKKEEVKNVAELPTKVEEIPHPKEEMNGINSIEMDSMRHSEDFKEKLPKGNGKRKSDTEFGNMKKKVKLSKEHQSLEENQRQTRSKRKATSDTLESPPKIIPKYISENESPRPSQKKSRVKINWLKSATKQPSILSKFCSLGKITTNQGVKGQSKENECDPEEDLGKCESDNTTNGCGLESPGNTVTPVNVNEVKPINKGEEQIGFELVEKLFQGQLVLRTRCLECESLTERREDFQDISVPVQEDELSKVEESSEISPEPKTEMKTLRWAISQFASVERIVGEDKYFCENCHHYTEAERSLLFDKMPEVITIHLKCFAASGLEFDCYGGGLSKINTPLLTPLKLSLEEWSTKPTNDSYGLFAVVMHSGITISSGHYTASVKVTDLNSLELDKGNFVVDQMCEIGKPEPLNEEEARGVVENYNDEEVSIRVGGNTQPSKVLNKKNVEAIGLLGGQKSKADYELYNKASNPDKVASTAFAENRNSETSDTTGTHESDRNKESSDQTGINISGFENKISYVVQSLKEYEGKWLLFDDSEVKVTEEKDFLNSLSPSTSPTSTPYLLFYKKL
Chain of Lysosomal acid glucosylceramidase (Homo sapiens) (P04062 whole entry, looked up): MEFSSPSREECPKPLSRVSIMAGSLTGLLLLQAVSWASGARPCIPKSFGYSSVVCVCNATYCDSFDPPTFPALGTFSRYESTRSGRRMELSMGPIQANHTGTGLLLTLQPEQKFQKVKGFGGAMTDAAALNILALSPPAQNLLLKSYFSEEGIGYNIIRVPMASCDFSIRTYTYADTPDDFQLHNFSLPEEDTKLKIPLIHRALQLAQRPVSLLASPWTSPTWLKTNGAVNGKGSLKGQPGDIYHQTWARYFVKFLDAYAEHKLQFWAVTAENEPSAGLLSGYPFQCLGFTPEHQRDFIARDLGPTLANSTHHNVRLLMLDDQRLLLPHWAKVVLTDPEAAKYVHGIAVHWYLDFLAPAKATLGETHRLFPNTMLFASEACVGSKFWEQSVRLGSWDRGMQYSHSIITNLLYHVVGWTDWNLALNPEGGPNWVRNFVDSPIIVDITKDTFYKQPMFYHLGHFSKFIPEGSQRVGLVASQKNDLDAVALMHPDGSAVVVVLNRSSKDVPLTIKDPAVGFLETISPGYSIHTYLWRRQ
Chain of 3',5'-cyclic-AMP phosphodiesterase 4B (Homo sapiens) (Q07343 whole entry, looked up): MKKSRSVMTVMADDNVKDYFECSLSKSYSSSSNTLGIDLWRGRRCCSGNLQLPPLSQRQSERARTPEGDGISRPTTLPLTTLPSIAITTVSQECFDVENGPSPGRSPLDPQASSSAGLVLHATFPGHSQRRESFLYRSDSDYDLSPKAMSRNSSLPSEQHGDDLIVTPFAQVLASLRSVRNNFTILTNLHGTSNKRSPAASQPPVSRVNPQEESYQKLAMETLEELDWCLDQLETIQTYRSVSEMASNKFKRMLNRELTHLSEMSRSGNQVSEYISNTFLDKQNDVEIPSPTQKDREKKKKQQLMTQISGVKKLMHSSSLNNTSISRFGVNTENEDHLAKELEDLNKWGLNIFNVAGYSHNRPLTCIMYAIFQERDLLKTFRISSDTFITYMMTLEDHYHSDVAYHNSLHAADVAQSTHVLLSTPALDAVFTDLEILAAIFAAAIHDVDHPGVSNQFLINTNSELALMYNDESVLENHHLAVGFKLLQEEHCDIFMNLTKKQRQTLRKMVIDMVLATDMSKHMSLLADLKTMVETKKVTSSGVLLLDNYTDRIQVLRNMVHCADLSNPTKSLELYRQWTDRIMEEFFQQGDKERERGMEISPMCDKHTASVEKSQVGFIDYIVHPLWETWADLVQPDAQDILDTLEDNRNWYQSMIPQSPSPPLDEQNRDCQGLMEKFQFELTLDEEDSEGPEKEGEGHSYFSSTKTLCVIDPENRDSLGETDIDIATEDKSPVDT
Chain of Dual specificity protein kinase CLK4 (Homo sapiens) (Q9HAZ1 whole entry, looked up): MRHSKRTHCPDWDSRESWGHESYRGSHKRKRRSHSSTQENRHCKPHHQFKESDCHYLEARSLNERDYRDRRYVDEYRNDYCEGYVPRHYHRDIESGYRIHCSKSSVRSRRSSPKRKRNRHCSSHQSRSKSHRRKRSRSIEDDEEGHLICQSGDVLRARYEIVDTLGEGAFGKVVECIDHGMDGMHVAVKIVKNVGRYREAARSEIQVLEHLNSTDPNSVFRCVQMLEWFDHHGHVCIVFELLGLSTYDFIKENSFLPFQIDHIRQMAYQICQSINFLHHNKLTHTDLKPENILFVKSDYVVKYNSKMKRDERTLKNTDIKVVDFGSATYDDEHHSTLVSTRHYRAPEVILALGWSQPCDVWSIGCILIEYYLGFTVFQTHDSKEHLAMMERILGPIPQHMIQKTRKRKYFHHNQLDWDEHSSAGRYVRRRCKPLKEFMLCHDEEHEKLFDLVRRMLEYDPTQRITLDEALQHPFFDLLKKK
Chain of Cytochrome P450 2C19 (Homo sapiens) (P33261 whole entry, looked up): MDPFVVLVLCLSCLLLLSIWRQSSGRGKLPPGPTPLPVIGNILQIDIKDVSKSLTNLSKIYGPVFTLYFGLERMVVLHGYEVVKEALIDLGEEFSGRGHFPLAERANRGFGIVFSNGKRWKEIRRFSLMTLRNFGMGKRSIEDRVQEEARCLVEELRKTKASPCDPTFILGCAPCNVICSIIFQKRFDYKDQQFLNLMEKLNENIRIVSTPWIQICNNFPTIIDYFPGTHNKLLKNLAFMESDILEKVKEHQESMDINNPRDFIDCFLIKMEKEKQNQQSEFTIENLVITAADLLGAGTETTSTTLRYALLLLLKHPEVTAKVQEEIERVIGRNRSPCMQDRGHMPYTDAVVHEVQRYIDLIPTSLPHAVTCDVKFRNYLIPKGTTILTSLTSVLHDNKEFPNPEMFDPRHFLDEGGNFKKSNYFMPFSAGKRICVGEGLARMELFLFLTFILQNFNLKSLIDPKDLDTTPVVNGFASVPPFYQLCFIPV

In the case of `COc1ccc(CNc2nc(-c3cccc(NS(C)(=O)=O)c3)nc3ccccc23)c(OC)c1`, the Potency in test [1] is 15.8 µM (active); in [2], greater than 46 µM; in test [3], greater than 46 µM; in test [5] it was 0.158 µM (active); in test [6], 2.51 µM (active). For the same compound, the Potency result in test [4], in test [7], in test [8], in test [9], in test [10] and in test [11] was “inactive” in each case. In addition, the result in test [12] was inactive.

For the compound `COc1ccccc1CNc1ccnc(-c2ccccc2Cl)n1`, the activity change, negative = inhibition in [13] is -21.9%; in test [14] it was -0.207%. Moreover, the Potency in [1] was 5.01 µM (active); in test [2], greater than 46 µM; in test [3], greater than 46 µM; in test [17] it was 1.58 µM (active). Besides, the activity, negative = inhibition in [15] was -0.645%. Also, the Potency entry in [4], in test [16], in test [7], in test [8], in test [9] and in test [10] was “inactive” in each case. In addition, the result in test [12] was inactive.

Regarding `COc1ccccc1CNc1ccnc(-c2ccccc2OC)n1`, the activity change, negative = inhibition in test [13] is -0.503%; in test [14], -0.0586%. Further, the Potency in test [1] was 3.98 µM (active); in test [2], greater than 46 µM; in [3] it was greater than 46 µM; in test [18], 1.58 µM (active). The activity, negative = inhibition in [15] is 9.83%. The Potency result in test [4], in test [16], in test [7], in test [8], in [9] and in test [10] was “inactive” in each case. Moreover, in test [12], the result was inactive.

Turning to `CS(=O)(=O)Nc1cccc(-c2nc(NCc3ccccc3)c3ccccc3n2)c1`, the Potency is greater than 11.4 µM in test [19]; 2.51 µM (active) in [1]; greater than 46 µM in test [2]; greater than 46 µM in [3]; 3.16 µM (active) in [6]; 31.6 µM (active) in [8]. The Potency in [9] is 28.2 µM (active). The activity change, negative = inhibition in test [13] was -10.8%; in [14], 7.92%. For the same compound, the activity, negative = inhibition in test [15] was -10.7%. The Potency result in test [4], in test [7] and in [11] was “inactive” each time. The outcome in [12] was inactive.

In the case of `c1cncc(-c2nccc(NCc3cccs3)n2)c1`, the Potency in test [19] was greater than 11.4 µM; in [1] it was 0.2 µM (active); in [2], greater than 46 µM; in test [3], greater than 46 µM; in test [5], 0.398 µM (active); in test [18], 0.631 µM (active). The Potency is 7.94 µM (active) in test [17], 14.1 µM (active) in test [8] and 10 µM (active) in [9]. Besides, the activity change, negative = inhibition in test [13] is 4.03%; in test [14], 13.5%. In test [15], the activity, negative = inhibition was -3.1%. Further, the Potency result in test [4], in test [7] and in [11] was “inactive” throughout. In addition, in test [12], the outcome was inactive.

For the compound `Cc1nc2cnc(Oc3cccc(Cl)c3)nc2n(C2CC2)c1=O`, the Potency in test [19] is greater than 11.4 µM; in test [1], 6.31 µM (active); in [2] it was greater than 9.22 µM; in [3], greater than 46 µM. Besides, the activity change, negative = inhibition was -22.3% in test [13] and -5.3% in [14]. The activity, negative = inhibition in [15] is -13.7%. Also, the Potency entry in [4], in test [16], in test [8], in test [9] and in test [11] was “inactive” throughout. Besides, the result in [12] was inactive.

Regarding `CN(C)c1ncc2nc(-c3cc(F)cc(F)c3)c(=O)n(CCc3ccccc3)c2n1`, the Potency entry in [1], in test [16], in test [8], in test [9], in test [10] and in test [11] was “inactive” in each case. Further, the Potency in test [2] is greater than 9.22 µM; in test [3], greater than 46 µM. Further, the outcome in [12] was inactive.
